From PubChem
HepG2 viability: HepG2 cytotoxicity, counter-screen for TGF-b inhibitors; 0.76% of 410,000 active; HepG2 CAGA-GFP viability, ATP luminescence, 18 h; Potency, µM (top dose mostly 46.1 µM), usual class: cytotoxic; AID 588856
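HepG2 CAGA-GFP cells (1000/well, DMEM with 1% FBS) received compound, then TGF-beta at 500 pg/mL final, and were incubated 18 hours at 37 degrees C. Viability was read by CellTiter-Glo luminescence. Media-only wells were set as complete cell-killing and DMSO as no toxicity.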
TDP1 cell noCPT: qHTS for Inhibitors of human tyrosyl-DNA phosphodiesterase 1 (TDP1): qHTS in cells in absence of CPT; 15% of 420,000 active; AID 686978, 2013; Potency, µM (doses to about 46.2 µM), most hits filed as inhibitors; DT40 Tdp1-/- hTDP1 cells, no CPT, ATP luminescence, 48 h; note: nearly all actives have a fitted effect of over 55% in size
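DT40 Tdp1-/-;hTDP1 cells, no CPT (DMSO vehicle only), 400 cells/well; compounds pin-transferred; ≥48 hr, 37 °C; CellTiter-Glo 30 min RT dark, luminescence read.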
ATXN2 expr inh: ATXN2 expression inhibition; HEK-293 ATXN2-luciferase reporter, luminescence, 24 h; Potency, µM (top dose mostly 57 µM), usual class: inhibitors; 0.72% of 360,000 active; note: nearly all actives have a fitted effect of over 55% in size
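ATXN2-luciferase reporter cells (luciferase flanked by upstream and downstream ATXN2 gene portions) were treated 24 h at 37 °C with compounds at up to 57 uM. SteadyGlo luminescence gave expression; GF-AFC fluorescence gave viability.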
TGFb inhibitor: blocks TGF-b signaling; HepG2 CAGA-GFP TGF-b/SMAD3 reporter, GFP fluorescence, 18 h; TGF-beta stimulated, 500 pg/mL final; Potency, µM (series often up to 46.1 µM), hits mostly inhibitors; 1.2% of 410,000 active; AID 588855; note: nearly all actives have a fitted effect of over 65% in size
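Inhibition of TGF-beta-driven CAGA-GFP reporter expression in HEPG2 cells is measured by cellular GFP fluorescence after 18 h stimulation with 500 pg/mL recombinant TGF-beta in 1% FBS medium at 37 degrees C.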
TDP1 cell CPT: DT40-hTDP1 cell growth loss with CPT; chicken DT40 Tdp1-/-;hTDP1 cells + 20 nM CPT, ATP luminescence, 48 h; Potency, µM (highest dose often 46.2 µM), most hits filed as inhibitors; 12% of 420,000 active; AID 686979; note: nearly all actives have a fitted effect of over 55% in size
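Cell growth measured by CellTiter-Glo luminescence after a minimum 48 h, 37 C compound exposure with 20 nM CPT in Tdp1-knockout DT40 cells stably expressing hTDP1, seeded 400/well; qHTS titration format.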
S2 tox: viability counter-screen for ATXN expression inhibitors. S2 cells (HEK-293 line with an ATXN2-luciferase reporter) viability, CellTiter-Fluor protease fluorescence, 24 h. Potency, µM (top dose mostly 56.7 µM), actives largely listed as cytotoxic. 0.49% of 400,000 active. AID 651635; note: nearly all actives have a fitted effect of over 40% in size
Each line names hits and unclear results; the compound was inactive in the other large screens; ! = a repeat was not active. Shown are actives, neighbours in structure and some others; about 17% of the full set was active somewhere. Calls come from the whole dose curve; as a rule, active = well fitted curve in the direction sought with a large enough effect; inconclusive = small, poorly fitted or top-dose-only effect, or another doubt; inactive = no such curve, though single readings can be large; an effect the other way counts as inactive or inconclusive.

Cc1cc(N2C(=O)C(O)=C(C(=O)c3cc4ccccc4o3)C2c2ccc(OC(C)C)cc2)no1 (centres undefined)	TDP1 cell noCPT 16µM, TDP1 cell CPT inconclusive (no result: ATXN2 expr inh)
CC(NC(=O)/C(C#N)=C1\N=C(NC(=O)c2cccs2)c2ccccc21)c1ccccc1 (centres undefined)	TDP1 cell noCPT 16µM, TGFb inhibitor inconclusive, TDP1 cell CPT inconclusive
Cc1cccc(-c2noc(CN(C3CCCCC3)S(=O)(=O)c3ccc(F)cc3)n2)c1	TDP1 cell noCPT 14.6µM, TDP1 cell CPT 20.6µM (no result: ATXN2 expr inh, S2 tox)
CS(=O)(=O)N1CCc2cc(C(=O)N3CCCCC3)ccc21	S2 tox inconclusive
CC1CCN(c2ccc3nnc(CCC(=O)N4CCN(c5ccc(F)cc5)CC4)n3n2)CC1	TDP1 cell noCPT inconclusive, TDP1 cell CPT inconclusive
C(=Nc1cccnc1)c1ccc2ccccc2n1	TDP1 cell noCPT 1µM, TDP1 cell CPT 0.89µM (no result: ATXN2 expr inh, S2 tox)
COc1ccc(CNC(=O)c2ccc3c(c2)N(Cc2ccccc2)C(=O)c2ccccc2S3=O)cc1 (centres undefined)	none
O=C(NC1CCCc2ccccc21)c1ccccc1 (centres undefined)	TDP1 cell noCPT inconclusive
O=C(Cc1cccs1)Nc1cccc(-c2ccc3nncn3n2)c1	TDP1 cell noCPT inconclusive
OC(c1cccc(Cl)c1)c1ncc(-c2ccccc2Cl)[nH]1 (centres undefined)	TDP1 cell noCPT inconclusive, TDP1 cell CPT inconclusive
COc1ccc(NCc2cc3cc(OC)ccc3[nH]c2=O)cc1	TDP1 cell noCPT 23µM, TDP1 cell CPT 8.2µM
Cc1c(C(=O)N2CCCc3ccccc32)oc2ccc(S(=O)(=O)N3CCOCC3)cc12	TDP1 cell noCPT 11µM, TDP1 cell CPT 14µM
CCC(CO)Oc1cc(NCc2cccc(C(F)(F)F)c2)c2ncn(C(C)C)c2c1 (centres undefined)	TDP1 cell noCPT inconclusive, TGFb inhibitor inconclusive, TDP1 cell CPT 16µM, S2 tox inconclusive
COc1ccccc1NS(=O)(=O)c1cccc(C(=O)NCC(c2ccco2)N2CCCCC2)c1 (centres undefined)	TDP1 cell noCPT inconclusive, TDP1 cell CPT inconclusive
COc1ccc(C2=Nn3c(nnc3-c3ccccc3F)SC2)cc1OC1CCCC1	TGFb inhibitor 12.6µM, S2 tox inconclusive (no result: TDP1 cell noCPT, TDP1 cell CPT)
CCN(CC)S(=O)(=O)c1cc(C(=O)N2CCc3ccccc32)ccc1Cl	TDP1 cell noCPT 9.2µM, TGFb inhibitor inconclusive, TDP1 cell CPT inconclusive
O=C(NCC1CCCO1)c1ccccc1S(=O)(=O)c1ccc([N+](=O)[O-])cc1 (centres undefined)	none
COc1ccc(-c2nnc(CSc3nc4ccccc4c(=O)n3CC3CCCO3)o2)cc1OC (centres undefined)	TDP1 cell noCPT 23µM, TDP1 cell CPT inconclusive, S2 tox inconclusive
CCn1c(CC2C(=O)Nc3ccccc32)nc2ccccc2c1=O (centres undefined)	TDP1 cell noCPT inconclusive, S2 tox inconclusive
COCCCNC(=O)/C(C#N)=C/c1cccc(NC(=O)c2ccccc2Cl)c1	TDP1 cell noCPT 2.6µM, TGFb inhibitor inconclusive, TDP1 cell CPT 2.6µM
Cc1c(C(=O)N2CCN(c3ccccn3)CC2)sc2ncnc(N3CCN(c4ccccc4)CC3)c12	TDP1 cell noCPT 12µM, TDP1 cell CPT inconclusive
COc1ccc(C(=O)Nc2ccc(O)c3c(=O)cc(-c4cccc(Cl)c4)oc23)cc1	S2 tox 4.47µM
O=C(OCn1ncc(Cl)c(Cl)c1=O)c1ccc(C(F)(F)F)cc1	HepG2 viability 10µM, TDP1 cell noCPT 5.8µM, ATXN2 expr inh inconclusive, TDP1 cell CPT 2.91µM, S2 tox inconclusive
COc1ccc(NC(=S)N2CCN(C(c3ccccc3)c3ccccc3)CC2)c(OC)c1	TDP1 cell noCPT 18µM, TDP1 cell CPT 15µM
CCOC(=O)N1CCC(N(C(=O)Nc2cccc(OC)c2)C(C)CC)CC1 (centres undefined)	TDP1 cell noCPT 10.3µM, TDP1 cell CPT 20.6µM
Nn1c(SCC(=O)N2CCN(S(=O)(=O)c3ccc(Cl)cc3)CC2)nnc1-c1cccs1	TGFb inhibitor inconclusive
CCCNC(=S)N1CCC(C(=O)c2ccc(F)cc2)CC1	TDP1 cell noCPT 16µM, TDP1 cell CPT 15µM
COc1ccc(-n2c(=O)c(-c3cc(F)cc(F)c3)nc3cnc(N(C)C)nc32)cc1	none (no result: HepG2 viability, ATXN2 expr inh, TGFb inhibitor, S2 tox)
Cc1cc(SCC(=O)NC2CC2)nc2ccccc12	none
CC(=O)c1ccc(OCC(=O)Nc2nnc(C3CC3)s2)cc1	none (no result: ATXN2 expr inh)
C[C@@]12CCC(=O)C[C@@H]1CC(=O)[C@H]1[C@H]3CCC[C@]3(C)C(=O)C[C@@H]12 (tested in a mixture with another compound)	none (no result: HepG2 viability, TDP1 cell noCPT, ATXN2 expr inh, TGFb inhibitor, TDP1 cell CPT)
CCn1c(N2CCN(S(=O)(=O)c3ccccc3)CC2)nc2ccccc21	TDP1 cell noCPT 18µM, TDP1 cell CPT inconclusive, S2 tox inconclusive (no result: ATXN2 expr inh)
OCCc1ccc(O)c(-n2nc3ccccc3n2)c1	none
COc1c(C(CC(C)C)OC(C)=O)ccc2c1C(=O)OCc1cc(C)cc(O)c1O2 (centres undefined)	TDP1 cell noCPT 11.6µM, ATXN2 expr inh inconclusive, TGFb inhibitor inconclusive, TDP1 cell CPT 9.2µM, S2 tox inconclusive
COc1ccccc1C(NC(C)=O)c1cc(Cl)c2cccnc2c1O (centres undefined)	TDP1 cell noCPT 2.3µM, ATXN2 expr inh inconclusive, TGFb inhibitor inconclusive, TDP1 cell CPT 1.6µM
CCOC(=O)C1(C(F)(F)F)N=C(c2cccnc2)OC(N2CCCCC2)=N1 (centres undefined)	TDP1 cell noCPT inconclusive, TDP1 cell CPT inconclusive
COc1ccc(N2CCN(C(=O)CNC(=O)c3cccc(Br)c3)CC2)cc1	TDP1 cell noCPT 15µM, TDP1 cell CPT inconclusive
CCCN(CC(=O)Nc1ccc(F)c(F)c1F)C(=O)CN1C(=O)NC2(CCCCC2)C1=O	none (no result: ATXN2 expr inh, S2 tox)
C=CCn1c(C)cc(C(=O)CSc2nnc3n(CCC)c(=O)c4ccccc4n23)c1C	TDP1 cell noCPT 18µM, TDP1 cell CPT 21µM, S2 tox inconclusive
